# Most compounds without a hit are left out; they make up all but 12% or so of the library.
# VP16 counter: Gal4-VP16 reporter inhibition counter-screen; Drosophila S2 Gal4-VP16 UAS-luciferase, luminescence, 20 h; 310,000 compounds, 3.5% hits; Potency, µM (doses to about 53.6 µM), for inactives: top-dose activity, negative = inhibition, hits mostly inhibitors;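 also: Gal4-VP16 expression switched on by copper sulfate through the metallothionein promoter; nearly all actives have a fitted effect of over 50% in size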
# ALDH1A1 inh: inhibitors of human aldehyde dehydrogenase 1A1; P00352; Purified ALDH1A1, NADH fluorescence, propionaldehyde substrate; Potency, µM (doses to about 75.3 µM), for inactives: top-dose activity, negative = inhibition, actives largely listed as inhibitors; 220,000 compounds, 7.3% hits; AID 1030; active = well fitted inhibition curve with a large enough effect, not every such curve was filed as active; inconclusive = small, poorly fitted or top-dose-only effect, or another doubt; inactive = no such curve, though single readings can be large or run the other way;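 also: plate controls were no enzyme wells and a reference inhibitor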
# Target sequence (P00352 whole entry, looked up): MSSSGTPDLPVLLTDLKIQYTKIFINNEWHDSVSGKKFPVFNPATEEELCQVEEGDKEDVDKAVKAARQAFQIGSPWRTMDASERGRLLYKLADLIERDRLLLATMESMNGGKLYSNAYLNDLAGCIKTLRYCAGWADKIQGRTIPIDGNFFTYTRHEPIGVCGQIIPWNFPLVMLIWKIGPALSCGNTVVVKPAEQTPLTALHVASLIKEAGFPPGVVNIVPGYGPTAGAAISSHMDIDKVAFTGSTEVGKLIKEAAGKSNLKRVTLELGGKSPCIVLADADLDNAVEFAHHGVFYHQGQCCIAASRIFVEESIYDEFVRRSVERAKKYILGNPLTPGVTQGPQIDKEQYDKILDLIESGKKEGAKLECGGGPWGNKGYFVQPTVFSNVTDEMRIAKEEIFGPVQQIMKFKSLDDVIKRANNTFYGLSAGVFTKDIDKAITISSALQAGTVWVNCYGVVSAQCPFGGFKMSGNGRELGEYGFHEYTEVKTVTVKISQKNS
# RORgamma inh: inhibitors of mouse ROR gamma transcriptional activity; Drosophila S2 Gal4-RORgamma UAS-luciferase reporter, 20 h; Potency, µM (top dose mostly 53.6 µM), for the others: at the top dose activity change, negative = inhibition, most hits filed as inhibitors; 310,000 compounds, 5.4% hits; AID 2551; also: nearly all actives have a fitted effect of over 60% in size
#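 Drosophila S2 cells stably expressing Gal4-DBD/mouse RORγ fusion under metallothionein promoter plus UAS-luciferase; compound 1 h, then 700 uM CuSO4 induction for 20 h at ambient temperature; inhibition read as reduced luminescence.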
# PLK1 PBD inh: blocks phosphopeptide binding to human PLK1 polo-box domain; Plk1 PBD binding of FITC phosphopeptide, fluorescence polarization; Potency, µM, without a hit: max response, negative = inhibition, most hits filed as inhibitors; P53350; 360,000 compounds, 2.8% hits; also: series mostly up to about 57 µM; nearly all actives have a fitted effect of over 65% in size
# Sfp PPTase inh: Sfp phosphopantetheinyl transferase inhibition; Q9F4F7; Biochemical Sfp PPTase activity, qHTS; Potency, µM, without a hit: largest response in the series, negative = inhibition, actives largely listed as inhibitors; 310,000 compounds, 3.5% hits; AID 1490;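 also: the enzyme is Sfp with the accession as filed and its product quenches rhodamine fluorescence; 0% = enzyme reaction without inhibitor and -100% = no enzyme wells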
#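 Step 1, compound plus 15 nM Sfp-PPTase, 15 min, room temperature. Step 2, add rhodamine-CoA (5 uM) and BHQ-2-YbbR (12.5 uM). Step 3, read 525/598 nm fluorescence at 0 and 30 min.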
# An asterisk follows results filed as active; ? = inconclusive; / = not tested or not shown; [ ] = dose if it differs, or a comment. Unless noted, calls follow the shape of the dose curve; as a rule, active = well fitted curve in the direction sought with a large enough effect; inconclusive = small, poorly fitted or top-dose-only effect, or another doubt; inactive = no such curve, though single readings can be large; an effect the other way counts as inactive or inconclusive. Unless noted, % is scaled to controls: 0 for no effect and ±100 for the full control effect; potency is read from the fitted curve at half-maximal effect.
SMILES,VP16 counter,ALDH1A1 inh,RORgamma inh,PLK1 PBD inh,Sfp PPTase inh
Cc1nn(Cc2ccccc2)c2c1C(c1ccncc1)C(C#N)=C(N)O2 (centres undefined),-6%,?,-12%,-29%,-13%
COCCCn1c(SCC(=O)NC(C)C)nnc1-c1ccccc1,1%,8%,19%,7.5µM*,18%
CCOc1ccc(NC(=O)CCCc2cc(-c3ccc(OCC)cc3)on2)cc1,1.3µM*,7%,0.13µM*,-2%,2%
O=C(CN1C(=O)COc2ccc(Cl)cc21)Nc1ccccn1,18%,/,-13%,-7%,27%
O=c1[nH]c2cc3c(cc2cc1CN(Cc1cccs1)Cc1nnnn1Cc1ccco1)OCCO3,7%,?,?,?,20µM*
Cc1ccn2cc(-c3cnoc3C)nc2c1,2%,?,1%,27µM*,4%
COc1ncc(-c2ccc(N3C(c4ccsc4)=Cc4ccccc4C3CC(C)=O)cc2)cn1 (centres undefined),/,/,/,-12%,/
Cc1[nH][nH]c(=O)c1C(c1cc2c(cc1Br)OCO2)c1c(C)[nH][nH]c1=O,1%,?,-12%,-16%,-23%
CC12CCC(C/C1=N\N=C1\NC(=O)/C(=C\c3cccc(Br)c3)S1)C2(C)C (centres undefined),11µM*,-12%,10µM*,30µM*,2%
CCCCC(=O)NCCc1c(Cc2ccccc2)[nH]c2ccccc12,-21%,?,39%,/,-6%
O=C1N/C(=N\N=C\c2cccs2)SC1Cc1ccc(Cl)cc1 (centres undefined),0.63µM*,12%,1.1µM*,-7%,7%
CCCc1cc(-c2nc(-c3ccc(Br)cc3)cs2)ccn1,2%,-9%,17%[10 µM],2%,?
O=C(CSCc1ccc(Cl)cc1)Nc1nccs1,0%,11%,14µM*,-6%,6%
O=C(CCn1ccc2cc(S(=O)(=O)N3CCCC3)ccc21)NCc1ccccc1,-2%,/,1%,?,3%
O=C(CCS(=O)(=O)c1ccccc1)N1CCN(c2cccc(C(F)(F)F)c2)CC1,-21%,/,?,-26%,11%
CC1CN(C2CCCCC2)C(=O)NC1=O (centres undefined),/,/,/,-5%,/
CCOC(=O)N1N=C(C)CC1(O)c1ccccc1 (centres undefined),3%,8%,16%,-10%,18%
N#C/C(=C\c1ccc(N2CCOCC2)o1)c1nc2ccccc2[nH]1,0%,?,16µM*,66%,32µM*
O=c1c(C(c2ccc(O)cc2)c2c(O)nc3n(c2=O)CCS3)c(O)nc2n1CCS2,3%,13µM*,1%,6µM*,14µM*
CCCOC(=O)c1ccc(O)c(OC)c1,10%,-6%,0%,-30%,-7%
O=C(Oc1ccnc2cc(Cl)ccc12)N1CCCCCC1,13µM*,5µM*,4%,-1%,-23%
CC1(C)CC(=O)C(c2c[nH]c3ccccc23)C(=O)C1,-18%,20µM*,-25%,?,79µM*
CCC(=O)N1c2ccc(S(=O)(=O)CCC(=O)NCc3ccc4c(c3)OCO4)cc2CC1C (centres undefined),-4%,-7%,12%,24µM*,-7%
CCC(C)C(NC)C(=O)O (centres undefined),-7%,4%,-1%,/,12%
CCCNC(=S)Nc1ccc(S(N)(=O)=O)cc1,-6%,10%,2%,-11%,6%
SMILES,VP16 counter,ALDH1A1 inh,RORgamma inh,PLK1 PBD inh,Sfp PPTase inh
CCC1CC=CC2C1C(=O)N(Cc1ccccc1)C2c1cc(C)ccc1F (centres undefined),-23%,/,?,/,-9%
CC(=O)Nc1ccc(S(=O)(=O)NCC(=O)OCC(=O)N2CCCc3ccccc32)cc1,1%,-8%,-31%,-2%,-7%
CCOC(=O)C1(CC)Oc2ccccc2C(c2ccc(OC)cc2)=C1C(=O)OC (centres undefined),-16%,-15%,4%,-2%,15%
O=C1c2ccccc2C(O)(c2ccccc2)N1c1ccc([N+](=O)[O-])cc1Cl (centres undefined),/,/,/,-15%,/
C/C(N)=C(/C#N)C(=O)COC(=O)c1cc(C)n(-c2ccc(F)cc2)c1C,-4%,13µM*,-11%,-1%,17%
O=C1/C(=C\c2ccc(O)c(O)c2)SC(=S)N1Cc1ccccc1,?,/,-12%,16%,-19%
COc1ccc(-c2cn[nH]c2-c2ccc(OCC(=O)NN)cc2O)cc1,-3%,/,-2%,-1%,19%
COc1ccc2[nH]cc(CCNc3cc(-c4c(C)noc4C)ncn3)c2c1,3%,?,3%,/,-18%
CC(C1CC1)N(Cc1ccccc1)C(=S)Nc1cccc(C(F)(F)F)c1 (centres undefined),?,?,11µM*,30µM*,-6%
COc1cc(/C=N/NC(=O)c2nnn(-c3nonc3N)c2C(C)C)ccc1O,2%,/,17%,0%,15%
Cc1ccc(NC(=O)CSc2ncc3ccccn23)cc1C,-2%,3.2µM*,25%,-3%,?
CCCCC1=CC2=C(OC(C)=O)C(=O)C(C)(OC(=O)c3ccc(Cl)nc3)C(=O)C2=CO1 (centres undefined),-2%,13%,19%,/,-18%
C/C(CC(=O)NC1CCCCC1)=N\NC(=O)c1ccc(Br)cc1,11µM*,/,13µM*,0%,?
Cc1ccc(OCc2nnc(SCC(=O)c3ccccc3)n2-c2ccccc2)cc1,?,?,?,-5%,-8%
COc1ccc2cc(/C=C3\SC(=S)NC3=O)c(N3CCOCC3)nc2c1,?,22%,?,?,-8%
O=C(NCCC(=O)N1CCNC1=O)OCc1ccccc1,-7%,0%,14%,-13%,50µM*
Cc1ccc(S(=O)(=O)NNC(=O)C(=O)NNc2ccccn2)cc1,-7%,10%,8.9µM*,1%,8%
Cc1cccc(/C=N/NC(=O)CC(=O)NCCc2ccccc2)c1,/,/,/,-5%,/
CC(=O)Nc1ccccc1-c1nc2ccc(C(=O)N3CCN(c4ccccc4)CC3)cc2[nH]c1=O,-1%,28µM*,-3%,-7%,-6%
O=C1OC(/C=C/c2ccc(Cl)cc2Cl)=NC/1=C\c1cccs1,?,3.2µM*,-16%,-25%,6%
CCOC(=O)C1CCCN(C(=O)c2sc3nc(-c4ccccc4)cn3c2C)C1 (centres undefined),-3%,-12%,31%,2%,12%
O=C(CSc1nc(O)cc(=O)[nH]1)C1CC1,-4%,?,0%[10 µM],-1%,71µM*
Cc1cc(N)n(-c2ccc([N+](=O)[O-])cc2)n1,1%,6%,-22%,-5%,18%
C/C(=N\NC(=O)c1ccc2c(c1)OCO2)c1ccco1,?,2%,?,-8%,9%
O=C(CSc1nc2ccccc2s1)NCc1cc([N+](=O)[O-])ccc1O,/,/,/,19µM*,/

# Screens (PubChem)
